PPC-1+TRAIL kill: compounds killing PPC-1 cancer cells with TRAIL present, primary screen, TRAIL potentiator project, ATPLite luminescence, uHTS. PPC-1 cells + TRAIL, ATPLite viability luminescence. cell killing (% activity), % at 4 µM or 5 µM. hit rate 0.41% among 220,000;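 active means cell killing above 50% in the first pass at 4 µM, then a duplicate retest at 5 µM averaging 50% or more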;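 further: plate controls were cells with TRAIL plus DMSO for no effect and medium-only wells lacking cells for full effect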
STAT1 blocker: STAT1 signaling inhibitors, primary screen, cell-based, HTS, luciferase reporter | hit rate 0.35% among 200,000 | inhibition, % at 5.5 µM | NIH 3T3 STAT1-luciferase reporter, IFN-gamma, luminescence;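 active means inhibition above a set limit, the mean inhibition across all tested compounds plus 3 SD, cut at about 34% in these data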;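 further: 0% = IFN-gamma with DMSO and 100% = IFN-gamma with 300 µM nifuroxazide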
STAT3 inh: IL-6 driven STAT3 reporter inhibitors, primary screen, U3A cells, luciferase, luminescence, MLSCN library; IL-6 STAT3-luciferase reporter; host cell line lacks STAT1; hit rate 0.89% among 190,000; inhibition, % at 5.5 µM;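 active means inhibition above the mean inhibition across all screened compounds plus 3 SD, cut at about 44% in these data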;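 further: 0% = DMSO only wells and 100% = 100 µM nifuroxazide control wells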
HSF1 inh: HSF1 inhibitors in luciferase reporter cells, primary screen, cell-based, NIH3T3, luminescence; NIH3T3-HGL HSE-luciferase, MG132-induced, luminescence 8 h; hits give low values; activity change, negative = inhibition, % at 7.5 µM (by protocol); hit rate 0.77% among 300,000; AID 2098, 2009;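 active means more than half of replicate wells show activity change below -50%, luminescence cut by over half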;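 further: luciferase reports HSF-1 transcriptional activity via heat shock element; 0% = median of DMSO wells and -100% = zero luminescence signal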
HSP90 refold inh: HSP90 inhibitors, primary screen, cell lysate, luminescence; Rabbit reticulocyte lysate, luciferase refolding luminescence, 3 h; inhibition, % at 5.6 µM; hit rate 0.91% among 290,000;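 active means inhibition above the screen-wide mean plus 3 SD, computed separately per campaign, cut at about 16% in these data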;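 further: 0% = DMSO wells and 100% = 60 µM geldanamycin wells; inhibitors lower the luminescence because luciferase stays unfolded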
TRAIL sens C8: viability loss with TRAIL in NB7+C8 cells, primary screen, TRAIL sensitizer project, cell-based, ATPlite luminescence | hit rate 1% among 360,000 | inhibition (viability loss, TRAIL sensitization), % at 10 µM;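 active means compounds causing at least 50% loss of cell viability in the single-dose screen, relative to plate controls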
Starred values were filed as active, the others as inactive; . = not tested or not shown; ! = not active in a repeat. Hits are enriched below; roughly 2.4% of the tested compounds scored in any of these assays.

SMILES	PPC-1+TRAIL kill	STAT1 blocker	STAT3 inh	HSF1 inh	HSP90 refold inh	TRAIL sens C8
CC(C)Nc1ccc(Nc2ccnc3cc4ccccc4cc23)cc1	21	.	.	6	-1	92*
COc1ccc2nc(NC(=O)CN3CCN(C)CC3)sc2c1	-2	-13	-9	-3	3	7
CCOc1cc(C2NN=C(c3ccc(C)cc3)S2)ccc1O (centres undefined)	18	-40	-4	.	-6	39
COc1cc(NS(=O)(=O)c2ccc(C)cc2)c2ncccc2c1	28	4	1	-81*	6	16
O=C(c1cc2nc(-c3ccc(F)cc3)cc(C(F)(F)F)n2n1)N1CCCCC1c1cccnc1 (centres undefined)	15	35*	57*	-15	4	22
Cc1ccc([N+](=O)[O-])c(OCCCN2CCC(Cc3ccccc3)CC2)c1	.	.	.	-60*	13	-9
COC(=O)C1=C(C)N(Cc2ccccc2)C(=NCc2ccccc2)N[C@H]1c1cccc(C(F)(F)F)c1	.	.	.	.	.	78*
CCOC(=O)[C@]12CCCC=C1N(Cc1ccc3c(c1)OCO3)C(=O)[C@H](CC(=O)NCCCN1CCCC1=O)C2	.	.	.	.	.	0
O=c1ccc2nc3ccccc3sc-2c1	.	.	.	.	.	1
Cn1c(NCC2CCCCC2)nc2cc(-c3ccsc3)sc2c1=O	.	.	.	.	.	-10
COCCNC(=O)C1(C)CCN(Cc2ccc(C(C)C)cc2)C1 (centres undefined)	.	.	.	.	.	-15
Cc1ccn2c(c1)nc(=S)n2C(=O)c1ccco1	71*	-129	1	22	-3	.
Cc1cccc(CSCCNC(=O)COc2ccc(Cl)cc2)c1	6	12	-4	-56*	-1	-5
Cc1ccc(S(=O)(=O)NN=CC=CC=NNS(=O)(=O)c2ccc(C)cc2)cc1	.	.	.	.	.	-4
COCCNC(=O)c1cc2c(-c3ccccc3F)nn(C)c2s1	10	-2	15	-2	7	13
O=C(NCc1ccc(Cl)cc1)N1CCc2ccccc2C1	.	.	.	-12	-1	-15
Cc1ccc(C2=C(O)c3ccccc3C(=O)C2=O)cc1	.	.	.	7	1	2
CCN(CC)c1ccc(/C=C/c2ccc3ccc(OC)cc3[n+]2CC)cc1	.	.	.	-2	1	57*
FC(F)(F)c1cc(Cl)c2nc(-c3ccccc3)cn2c1	8	-26	-73	22	5	51*
CC(C)(C)NC(=O)C1c2ccccc2OCC(=O)N1CC(F)(F)F (centres undefined)	.	.	.	.	.	-2
CC[C@@]1(c2cccc(C)c2)C(=O)N(C(=O)OC)N1C(=O)OC	.	.	.	-2	-3	7
Nc1nc(=S)c2[nH]cnc2[nH]1	.	.	.	.	.	75*
CCOc1ccc(-c2cnc(NCc3cccc4ccccc34)n2CCOC)cc1	.	.	.	-83*	3	11
CCN=c1scc(-c2ccc(F)cc2)n1/N=C/c1ccccn1	28	-41	24	10	-5	16
O=C(O)c1cccc(N/N=C/c2cc(Br)cc(Br)c2O)c1	22	-35	-39	-3	12	1
SMILES	PPC-1+TRAIL kill	STAT1 blocker	STAT3 inh	HSF1 inh	HSP90 refold inh	TRAIL sens C8
CC(=O)c1c(-c2ccc(Cl)cc2Cl)noc1C	0	.	.	-57*	3	-7
COCC1CCCCN1C(=O)c1cc(COc2ccc3ncccc3c2)on1 (centres undefined)	.	.	.	-72*	-3	18
O=C(Nc1nc2cc3c(cc2s1)OCCO3)C1CCCCC1	.	.	.	.	.	20
CC1Cc2ccccc2N1C(=O)CO/N=C/c1ccc(OC(F)F)cc1 (centres undefined)	16	6	-11	-88*	0	-5
O=[N+]([O-])c1ccc(Cl)c(CN2CCN(c3ncc(Cc4ccccc4)cn3)CC2)c1	.	.	.	.	.	-7
CCCCNC(=O)C(c1ccc(OCC(=O)OC)c(C(=O)OC)c1)N(CCc1c[nH]c2ccccc12)C(=O)CCCCCN1C(=O)NC(c2ccc(-c3ccccc3)cc2)C(C(=O)OCc2ccccc2)=C1C (centres undefined)	7	.	.	-80*	.	.
CSc1cc(-c2ccc(Cl)cc2)n(Cc2ccccc2)c(=O)c1C#N	15	-1	0	-5	1	75*
Cc1ncc(CO)c(CO)c1OCC(O)CN1CCN(c2ccc(F)cc2)CC1 (centres undefined)	.	.	.	.	.	-9
O=C(Nc1ccccc1)NN(C(=O)CCl)c1ccccc1	.	.	.	11	-2	97*
COC(=O)[C@]12CCCCC=C1N(Cc1ccccc1)C(=O)[C@H](CC(=O)NCC13CC4CC(CC(C4)C1)C3)C2	.	.	.	.	.	-3
O=C(Nc1nc2c(s1)CCCC2)Oc1ccccc1	13	-5	-2	-7	0	1
CC(C1SC(=S)NC1=O)C1SC(=S)NC1=O (centres undefined)	.	.	.	.	.	-18
O=C(NC1CCCCC1)C(c1cccnc1)N(C(=O)CCl)c1cccc(Cl)c1 (centres undefined)	12	23	18	5	6	98*
CNc1ccccc1C(=O)OCC(=O)N1CCc2ccccc2C1	.	.	.	.	.	13
CCCC(C(=O)NC(C)(C)C)N(C(=O)c1snc(C(N)=O)c1N)c1ccc2c(c1)OCCO2 (centres undefined)	.	2	31	-74*	1	-3
Cc1ccc(C(=O)Nc2nnc(COCCO)s2)cc1	.	.	.	.	.	3
Cc1ccc(O)c(/C=N/NC(=O)CN2CCCC2)c1	.	.	.	-85*	-4	-20
COc1ccc(-c2cc3nc[nH]c(=O)c3s2)cc1	48	-19	33	-3	6	61*
COc1ccc(NC(=O)C(Cl)=C(Cl)Cl)cn1	6	4	-2	-10	4	3
CC(CCc1ccccc1)NC(=O)COC(=O)c1ccc(S(C)(=O)=O)c([N+](=O)[O-])c1 (centres undefined)	15	18	10	-79*	-1	1
Cc1cc2ccccc2c(=O)n1CC(=O)Nc1ccc2c(c1)OCO2	8	1	8	-68*	4	-5
Cc1ccnc(NC(=O)COc2ccc3c(c2)CCC3)c1	.	.	.	3	.	70*
C/C(=N\NC(=O)c1nn(C)c(C)c1Br)c1cccc(NC(=O)c2ccc(F)cc2)c1	36	-44	7	4	14	53*
CCCSc1nnc(CNS(=O)(=O)c2ccc(C)cc2)n1C	.	.	.	-61*	-3	-14
O=C(CCC(=O)c1ccc(Br)cc1)Nc1cccnc1	6	0	0	-85*	-2	-7

Source: PubChem (several laboratories)
